# Where “and” joins values, the source holds several entries; their conditions need not be identical. Identical values can stand only once. A number with no mark means an inactive call. Records with an inconclusive call do not appear. Where a call stands in place of a potency, no number is given. Calls of active or inactive are those of the source. Unless noted, calls follow the shape of the dose curve; as a rule, active = well fitted curve in the direction sought with a large enough effect; inconclusive = small, poorly fitted or top-dose-only effect, or another doubt; inactive = no such curve, though single readings can be large; an effect the other way counts as inactive or inconclusive.
# Assays:
# C33A = assay: Primary qHTS to identify gynecologic anti-cancer compounds using libraries of approved drugs and bioactive compounds (AID 1345084); conditions: Gynecologic cancer cell panel viability, ATPlite luminescence, 48 h; series mostly up to 57.5 µM; also: nearly all actives have a fitted effect of over 55% in size; also: potency is read from the fitted curve at half-maximal effect
# Outline: (§1)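 Cell viability after 48 h drug treatment, ATPlite luminescence readout; five doses.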
# CASKI = assay: as above; conditions: Gynecologic cancer cell panel viability, ATPlite luminescence, 48 h; series mostly up to 57.5 µM
# Outline: as §1
# Es-2 = assay: as above; conditions: Gynecologic cancer cell panel viability, ATPlite luminescence, 48 h; series mostly up to 57.5 µM
# Outline: as §1
# HeLa = assay: as above; conditions: Gynecologic cancer cell panel viability, ATPlite luminescence, 48 h; series mostly up to 57.5 µM
# Outline: as §1
# Hek293T = assay: as above; conditions: Gynecologic cancer cell panel viability, ATPlite luminescence, 48 h, control line for the selectivity index; series mostly up to 57.5 µM
# Outline: as §1
# JEG-3 = assay: as above; conditions: Gynecologic cancer cell panel viability, ATPlite luminescence, 48 h; series mostly up to 57.5 µM
# Outline: as §1
# OV90 = assay: as above; conditions: Gynecologic cancer cell panel viability, ATPlite luminescence, 48 h; series mostly up to 57.5 µM
# Outline: as §1
# PA-1 = assay: as above; conditions: Gynecologic cancer cell panel viability, ATPlite luminescence, 48 h; series mostly up to 57.5 µM
# Outline: as §1
# SKOV3 = assay: as above; conditions: Gynecologic cancer cell panel viability, ATPlite luminescence, 48 h; series mostly up to 57.5 µM
# Outline: as §1
# Tov-21-G = assay: as above; conditions: Gynecologic cancer cell panel viability, ATPlite luminescence, 48 h; series mostly up to 57.5 µM
# Outline: as §1
# Tov112D = assay: as above; conditions: Gynecologic cancer cell panel viability, ATPlite luminescence, 48 h; series mostly up to 57.5 µM
# Outline: as §1
# [1] = Drug repurposing screens with cells derived from glioblastoma tumor samples (AID 1345199); conditions: GBM patient neurospheres viability, ATP luminescence, 48 h; also: nearly all actives have a fitted effect of over 40% in size; also: potency is read from the fitted curve at half-maximal effect
# Outline: (§2)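 Primary testing used CD133+ neurospheres from four GBM patients, seven concentrations, 48 h exposure and ATP-based viability; confirmation added three slower-growing patient lines.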
# CAOV3 = assay: Primary qHTS to identify gynecologic anti-cancer compounds using libraries of approved drugs and bioactive compounds (AID 1345084); conditions: Gynecologic cancer cell panel viability, ATPlite luminescence, 48 h; series mostly up to 57.5 µM; also: nearly all actives have a fitted effect of over 55% in size; also: potency is read from the fitted curve at half-maximal effect
# Outline: as §1
# astro = assay: Drug repurposing screens with cells derived from glioblastoma tumor samples (AID 1345199); conditions: viability, ATP luminescence, 48 h; series mostly up to 45.9 µM; also: nearly all actives have a fitted effect of over 40% in size; also: potency is read from the fitted curve at half-maximal effect
# Outline: as §2
# [2] = qHTS assay for small molecule activators of the human pregnane X receptor (PXR) signaling pathway (AID 720659; call rule not given here)
# [3] = qHTS assay to identify inhibitors of the type 1 interferon - major histocompatibility complex class I in skeletal muscle: Counter screen cell viability and HiBit confirmation (AID 1347412); conditions: iHSKM muscle cells + IFN-b, HiBiT or CellTiter-Glo, 24 h, at 45.9 µM (top of the series); also: nearly all actives have a fitted effect of over 60% in size
# Outline: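 After 24 h with human IFN-beta (4 ng/ml) and compound titrations (top 46 uM final, 1:3, 12 points), HLA-B HiBit myoblasts were lysed for either Nano-Glo HiBiT luminescence or CellTiter Glo viability on paired plates.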
# [4] = at 45.9 µM (top of the series), tumour line B
# [5] = at 45.9 µM (top of the series), tumour line D
# [6] = at 46.1 µM (top of the series), tumour line C
# [7] = at 46 µM (top of the series), tumour line A
# [8] = at 20 µM (top of the series), tumour line C
# [9] = at 21.2 µM (top of the series), tumour line B
# [10] = at 21.2 µM (top of the series), tumour line D
smiles,measurement,setting,value
CCN[C@H]1C[C@H](C)S(=O)(=O)c2sc(S(N)(=O)=O)cc21,Potency,C33A,inactive
same,Potency,CASKI,inactive
same,Potency,Es-2,inactive
same,Potency,HeLa,inactive
same,Potency,Hek293T,inactive
same,Potency,JEG-3,inactive
same,Potency,OV90,inactive
same,Potency,PA-1,inactive
same,Potency,SKOV3,inactive
same,Potency,Tov-21-G,inactive
same,Potency,Tov112D,inactive
same,"activity, negative = cell killing",[1]; [4],-1.09%
same,"activity, negative = cell killing",[1]; [5],3.44%
same,"activity, negative = cell killing",[1]; [6],-27%
CCC(=O)O[C@]1(C(=O)CCl)[C@@H](C)C[C@H]2[C@@H]3CCC4=CC(=O)C=C[C@]4(C)[C@@]3(F)[C@@H](O)C[C@@]21C,Potency,C33A,inactive
same,Potency,CAOV3,inactive
same,Potency,CASKI,inactive
same,Potency,Es-2,inactive
same,Potency,HeLa,inactive
same,Potency,Hek293T,inactive
same,Potency,JEG-3,inactive
same,Potency,OV90,inactive
same,Potency,PA-1,inactive
same,Potency,Tov-21-G,inactive
same,Potency,Tov112D,inactive
same,"activity, negative = cell killing",[1]; [4],-2.08%
same,"activity, negative = cell killing",[1]; [5],0.817%
same,"activity, negative = cell killing",[1]; [6],10.1%
same,Potency,astro,inactive
Cc1noc(NS(=O)(=O)c2ccc(N)cc2)c1C,Potency,C33A,inactive
same,Potency,CASKI,inactive
same,Potency,Es-2,inactive
same,Potency,HeLa,inactive
same,Potency,Hek293T,inactive
same,Potency,JEG-3,inactive
same,Potency,OV90,inactive
same,Potency,PA-1,inactive
same,Potency,SKOV3,inactive
same,Potency,Tov-21-G,inactive
same,Potency,Tov112D,inactive
same,"activity, negative = cell killing",[1]; [4],-5.33% and -3.65%
same,"activity, negative = cell killing",[1]; [5],-24.3% and -9.55%
same,"activity, negative = cell killing",[1]; [7],-16.5%
same,"activity, negative = cell killing",[1]; [6],-22.2% and -6.01%
same,outcome,[2],inactive
CCC(=O)O[C@]1(C(=O)SCF)[C@H](C)C[C@H]2[C@@H]3C[C@H](F)C4=CC(=O)C=C[C@]4(C)[C@@]3(F)[C@@H](O)C[C@@]21C,Potency,C33A,inactive
same,Potency,CASKI,inactive
same,Potency,Es-2,inactive
same,Potency,HeLa,inactive
same,Potency,Hek293T,inactive
same,Potency,JEG-3,inactive
same,Potency,OV90,inactive
same,Potency,PA-1,inactive
same,Potency,SKOV3,inactive
same,Potency,Tov-21-G,inactive
same,Potency,Tov112D,inactive
same,"activity, negative = cell killing",[1]; [8],-9.5%
same,"activity, negative = cell killing",[1]; [9],-18.7%
same,"activity, negative = cell killing",[1]; [10],13.1%
same,"activity, negative = cell killing","[1]; at 21.3 µM (top of the series), tumour line A",-14.8%
same,"activity change, negative = inhibition",[3]; HiBiT,-26.7%
same,"activity change, negative = inhibition",[3]; Viability,10%
COC(c1ccccc1)(c1ccccc1)[C@H](Oc1nc(C)cc(C)n1)C(=O)O,Potency,C33A,inactive
same,Potency,CAOV3,inactive
same,Potency,CASKI,inactive
same,Potency,Es-2,inactive
same,Potency,HeLa,inactive
same,Potency,Hek293T,inactive
same,Potency,JEG-3,inactive
same,Potency,OV90,inactive
same,Potency,PA-1,inactive
same,Potency,SKOV3,inactive
same,"activity, negative = cell killing",[1]; [4],-11%
same,"activity, negative = cell killing",[1]; [5],-22.7%
same,"activity, negative = cell killing",[1]; [7],-16.8%
same,"activity, negative = cell killing",[1]; [6],2.92%
CN(CCOc1ccc(CC2SC(=O)NC2=O)cc1)c1ccccn1 (configuration not stated),Potency,C33A,inactive
same,Potency,CAOV3,inactive
same,Potency,CASKI,inactive
same,Potency,Es-2,inactive
same,Potency,HeLa,inactive
same,Potency,Hek293T,inactive
same,Potency,JEG-3,inactive
same,Potency,PA-1,inactive
same,Potency,SKOV3,inactive
same,Potency,Tov-21-G,inactive
same,Potency,Tov112D,inactive
same,"activity, negative = cell killing",[1]; [4],-18.3%
same,"activity, negative = cell killing",[1]; [5],-26.6%
same,"activity, negative = cell killing",[1]; [7],-36.2%
same,"activity, negative = cell killing",[1]; [6],15.3%
same,Potency,astro,inactive
CN1CCCC(n2nc(Cc3ccc(Cl)cc3)c3ccccc3c2=O)CC1 (configuration not stated),Potency,C33A,inactive
same,Potency,CAOV3,inactive
same,Potency,CASKI,inactive
same,Potency,HeLa,inactive
same,Potency,Hek293T,inactive
same,Potency,JEG-3,inactive
same,Potency,SKOV3,inactive
same,"activity, negative = cell killing",[1]; [6],4.16%
same,Potency,[1]; tumour line A,11.2 µM (active)
same,Potency,[1]; tumour line D,14.1 µM (active)
CCOc1cc(N)c(Cl)cc1C(=O)NCC1CN(Cc2ccc(F)cc2)CCO1 (configuration not stated),Potency,C33A,inactive
same,Potency,CAOV3,inactive
same,Potency,CASKI,inactive
same,Potency,Es-2,inactive
same,Potency,HeLa,inactive
same,Potency,Hek293T,inactive
same,Potency,JEG-3,inactive
same,Potency,SKOV3,inactive
same,Potency,Tov-21-G,inactive
same,Potency,Tov112D,inactive
same,"activity, negative = cell killing",[1]; [4],-18.6%
same,"activity, negative = cell killing",[1]; [6],4.16%
same,Potency,[1]; tumour line A,11.2 µM (active)
same,Potency,astro,inactive
COc1c(N2CCNC(C)C2)c(F)cc2c(=O)c(C(=O)O)cn(C3CC3)c12 (configuration not stated),Potency,C33A,inactive
same,Potency,CAOV3,inactive
same,Potency,CASKI,inactive
same,Potency,Es-2,inactive
same,Potency,HeLa,inactive
same,Potency,Hek293T,inactive
same,Potency,JEG-3,inactive
same,Potency,OV90,inactive
same,Potency,PA-1,inactive
same,Potency,Tov-21-G,inactive
same,Potency,Tov112D,inactive
same,"activity, negative = cell killing",[1]; [4],-10.7%
same,"activity, negative = cell killing",[1]; [5],-20.8%
same,"activity, negative = cell killing",[1]; [6],14.5%
C[C@@H](CN1CC(=O)NC(=O)C1)N1CC(=O)NC(=O)C1,Potency,C33A,inactive
same,Potency,CAOV3,inactive
same,Potency,CASKI,inactive
same,Potency,Es-2,inactive
same,Potency,Hek293T,inactive
same,Potency,JEG-3,inactive
same,Potency,OV90,inactive
same,Potency,PA-1,inactive
same,Potency,SKOV3,inactive
same,Potency,Tov-21-G,inactive
same,Potency,Tov112D,inactive
same,"activity, negative = cell killing",[1]; [4],-2.51%
same,"activity, negative = cell killing",[1]; [5],-10.3%
same,"activity, negative = cell killing",[1]; [6],-0.792%
same,Potency,astro,inactive
C1CCC(C(CC2CCCCN2)C2CCCCC2)CC1 (configuration not stated),Potency,C33A,31.6 µM (active)
same,Potency,CAOV3,6.31 µM (active)
same,Potency,CASKI,20 µM (active)
same,Potency,Es-2,28.2 µM (active)
same,Potency,OV90,25.1 µM (active)
same,Potency,SKOV3,7.94 µM (active)
same,Potency,Tov-21-G,31.6 µM (active)
same,Potency,astro,15.8 µM (active)
O=c1cc(O)c(Cl)c[nH]1,Potency,C33A,inactive
same,Potency,CAOV3,inactive
same,Potency,CASKI,inactive
same,Potency,Es-2,inactive
same,Potency,HeLa,inactive
same,Potency,Hek293T,inactive
same,Potency,JEG-3,inactive
same,Potency,OV90,inactive
same,Potency,SKOV3,inactive
same,Potency,Tov-21-G,inactive
same,Potency,Tov112D,inactive
same,"activity, negative = cell killing",[1]; [4],-16%
same,"activity, negative = cell killing",[1]; [5],7.88%
same,"activity, negative = cell killing",[1]; [7],-15.8%
same,"activity, negative = cell killing",[1]; [6],-29.9%
same,Potency,astro,inactive
CC(=O)[C@H]1CC[C@H]2[C@@H]3CC=C4C[C@@H](O)CC[C@]4(C)[C@H]3CC[C@]12C,Potency,C33A,inactive
same,Potency,CAOV3,inactive
same,Potency,CASKI,inactive
same,Potency,Es-2,inactive
same,Potency,Hek293T,inactive
same,Potency,JEG-3,inactive
same,Potency,OV90,inactive
same,Potency,PA-1,inactive
same,Potency,SKOV3,inactive
same,Potency,Tov-21-G,inactive
same,Potency,Tov112D,inactive
same,"activity, negative = cell killing",[1]; [4],-3.14%
same,"activity, negative = cell killing",[1]; [6],6.87%
same,Potency,astro,inactive
Cc1cccc(N(C)C(=S)Oc2ccc3ccccc3c2)c1,Potency,C33A,inactive
same,Potency,CAOV3,inactive
same,Potency,CASKI,inactive
same,Potency,Es-2,inactive
same,Potency,HeLa,inactive
same,Potency,Hek293T,inactive
same,Potency,OV90,inactive
same,Potency,PA-1,inactive
same,Potency,SKOV3,inactive
same,Potency,Tov-21-G,inactive
same,Potency,Tov112D,inactive
same,"activity, negative = cell killing",[1]; [8],-6.63%
same,"activity, negative = cell killing",[1]; [9],-15.9%
same,"activity, negative = cell killing",[1]; [10],-7.02%

# Reference: PubChem BioAssay (NCATS)
